Hit rate of the full screen: of about 340,000 compounds, about 2,100 (0.62%) were called active.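 How the source made its calls: active means first-screen hits whose inhibition reached a set limit at any dose in the follow-up dose series; inconclusive means inhibition above the set first-screen limit but never retested; inactive means the rest.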 These entries were drawn from the full list. Results with a measured potency or affinity are listed apart.
What follows are compounds tested against Rac GTPase-activating protein 1 (Homo sapiens) (UniProt Q9H0H5) (assay: MgcRacGAP GTPase-activating activity inhibitors, confirmation, biochemical, ADP Hunter fluorescence, primary and confirmatory (AID 624330;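 further: fluorescence reports GDP produced by GAP-driven GTP hydrolysis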)). Conditions: MgcRacGAP-stimulated Rac1 GTP hydrolysis, at 30 µM, stronger effect = higher value, GST-tagged Rac1 F28L mutant substrate.
Chain of Rac GTPase-activating protein 1 (Homo sapiens) (Q9H0H5 whole entry, looked up): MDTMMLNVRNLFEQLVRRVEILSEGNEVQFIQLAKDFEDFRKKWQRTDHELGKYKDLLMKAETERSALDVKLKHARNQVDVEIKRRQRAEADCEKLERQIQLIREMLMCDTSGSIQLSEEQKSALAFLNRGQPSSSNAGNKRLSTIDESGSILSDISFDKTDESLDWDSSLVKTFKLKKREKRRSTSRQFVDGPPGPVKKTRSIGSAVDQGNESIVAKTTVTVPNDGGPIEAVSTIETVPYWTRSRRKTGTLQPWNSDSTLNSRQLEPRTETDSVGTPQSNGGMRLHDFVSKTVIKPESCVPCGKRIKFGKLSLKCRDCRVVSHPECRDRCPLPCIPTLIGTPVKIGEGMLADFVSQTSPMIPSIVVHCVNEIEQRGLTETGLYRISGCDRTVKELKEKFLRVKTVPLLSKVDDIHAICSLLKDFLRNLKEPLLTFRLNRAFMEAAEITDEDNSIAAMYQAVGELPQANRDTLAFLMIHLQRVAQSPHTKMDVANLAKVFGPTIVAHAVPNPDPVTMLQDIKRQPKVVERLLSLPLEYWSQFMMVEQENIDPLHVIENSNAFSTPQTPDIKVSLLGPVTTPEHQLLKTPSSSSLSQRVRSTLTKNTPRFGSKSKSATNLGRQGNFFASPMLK

inhibition, inactive:
Cc1cc(C)n2c(SCC(=O)N(CC(C)C)c3c(N)n(CC(C)C)c(=O)[nH]c3=O)nnc2n1 5.05%
O=C(O)CCC(=O)Nc1cccc(C(=O)c2ccccc2)c1 8.75%
OCc1ccccc1OCCCN1CCC(Cc2ccccc2)CC1 22.1%
COc1cccc(OC)c1OCCCN1CCC(Cc2ccccc2)CC1 28%
N#CC1(NC(=O)CSc2nnc(Cc3ccccc3)o2)CCCCC1 -4.91%
CC1CC(C)CN(C(=O)c2ccc(CSc3nc4ccncc4[nH]3)cc2)C1 (stereo unspecified) 4.54%
COc1ccc(C(=O)NCC(c2ccc3c(c2)OCO3)N2CCN(c3ccc(OC)cc3)CC2)cc1 (stereo unspecified) 7.8%
COc1ccc(N2CCN(C(CNC(=O)C(C)C)c3ccc4c(c3)OCO4)CC2)cc1 (stereo unspecified) 26.1%
COC(=O)NCC(c1ccc2c(c1)OCO2)N1CCN(c2ccccc2)CC1 (stereo unspecified) 6.79%
COc1ccc(C(CNC(=O)c2cc(C)oc2C)N2CCOCC2)cc1 (stereo unspecified) -3.27%
COc1ccc(N2CCN(C(CNC(C)=O)c3ccc4c(c3)OCO4)CC2)cc1 (stereo unspecified) 11.6%
COc1ccc(C(CNC(=O)c2cc(F)c(F)c(F)c2F)N2CCOCC2)cc1 (stereo unspecified) 5.28%
COc1cccc(CC(=O)OCC(=O)NC2(C#N)CCCCC2)c1 6.74%
COc1ccc(N2CC(C(=O)OCC(=O)NCc3ccccc3)CC2=O)cc1 (stereo unspecified) -1.54%
C=CCn1c(SCC(=O)c2ccc(O)c(O)c2)nnc1-c1ccc(OC)cc1 8.3%
C=CCn1c(SCC(=O)c2ccc(O)c(O)c2)nnc1-c1ccc(C)cc1 24.7%
C=CCn1c(SCC(=O)c2ccc(O)c(O)c2)nnc1-c1ccccc1OC 19.4%
C=CCn1c(SCC(=O)O)nnc1-c1cccc(Cl)c1 -7.04%
O=C(COc1ccccc1F)NCc1nc2ccccc2[nH]1 10.2%
N#Cc1ccc(Cl)cc1NC(=O)COC(=O)[C@H](CCC(N)=O)NC(=O)c1ccc(F)cc1 -1.8%
C[C@H](O)CNC(=O)c1[nH]cnc1C(=O)Nc1ccc(CNC(=O)OC(C)(C)C)cc1 13.6%
COc1ccc(N2CCN(c3ccc(C(=O)O)cc3[N+](=O)[O-])CC2)cc1 25.5%
CC(=O)c1ccc(N2CCN(c3ccc(C(N)=O)cc3[N+](=O)[O-])CC2)cc1 6.37%
COC(C[C@@H]1O[C@@H]1C(=O)COCc1ccccc1)OC 2.07%
O=C(NCCCn1ccnc1)c1cccc(S(=O)(=O)Nc2ccc(Br)cc2)c1 -2.05%
CSc1nc2c(c(=O)[nH]c(=O)n2C)n1Cc1ccccc1 2.19%
CSc1nc2c(c(=O)[nH]c(=O)n2C)n1CCCc1ccccc1 5.17%
Cn1c(=O)[nH]c(=O)c2c1nc(N)n2Cc1ccccc1 5.45%
Cn1c(=O)c2c(nc(Br)n2CCCc2ccccc2)n(C)c1=O 8.11%
CNc1nc2c(c(=O)n(C)c(=O)n2C)n1CCCc1ccccc1 10.2%
CNc1nc2c(c(=O)[nH]c(=O)n2C)n1CCCc1ccccc1 16.1%
COc1ccc(CCn2c(O)cc3nn(-c4nc5ccccc5s4)c(=O)c-3c2C)cc1 20.6%
Cc1ccc(C)c(S(=O)(=O)NCC(=O)NCc2ccco2)c1 1.96%
CC(C)Oc1ccc(C2NC(=O)c3ccccc3O2)cc1 (stereo unspecified) 4.5%
CC1CCCN(C(=O)C(=O)Nc2ccc3nc4n(c(=O)c3c2)CCCCC4)C1 (stereo unspecified) 7.24%
Cc1noc(NC(=O)c2cccc(Cl)c2Cl)c1C#N 6.81%
N#Cc1cccc(NC(=O)CSc2sc3c(O)cc(=O)[nH]c3c2C#N)c1 18.4%
NS(=O)(=O)c1ccc(NC(=O)CN2C(=O)CCC2=O)cc1 6.61%
CC1CN(C(=O)N2c3ccccc3Sc3ccccc32)C(C)CC1=O (stereo unspecified) 5.35%
O=C(CSc1ccccc1)NCC(c1ccco1)N1CCCCC1 (stereo unspecified) 3.84%
CN1OC[C@@H]2CN[C@H](c3ccc(-c4cccc(F)c4)cc3)C[C@@H]21 15.6%
Cc1nn2cc(-c3ccc(-c4ccccc4)cc3)nc2s1 11.1%
Cc1nn2cc(-c3ccc(Cl)cc3)nc2s1 -6.27%
CC(C)C(=O)N1CCN(c2ccc(NC(=O)c3ccc4c(c3)OCCO4)cc2)CC1 5.03%
Cc1nn(-c2ccccc2)c(Cl)c1/C=N/O 9.11%
Cc1nn(-c2ccccc2)c(C)c1/C=N/O 12.2%
Cc1ccc2nc(C)c(C(=O)N/N=C/c3ccco3)cc2c1 3.04%
CCN(C[C@H]1N[C@@](C)(C(=O)OC)[C@H]2C(=O)N(C)C(=O)[C@@H]12)C(=O)c1ccccc1 6.04%
CC(=O)N(C1=C(N)C(=O)c2ccccc2C1=O)c1ccccc1 9.97%
CC(=O)N(C1=C(N2CCOCC2)C(=O)c2ccccc2C1=O)c1ccc(C(=O)O)cc1 -12.8%
CSc1ccc(NC(=O)CSc2nc3[nH]c(=O)cc(O)c3s2)cc1 11.1%
N[C@@H](Cc1ccc(O)c(O)c1)C(=O)O 6.56%
COC(=O)[C@@H](N)Cc1ccc(O)c(O)c1 -7.99%
COc1ccc(N2CC(C(=O)Nc3ccc(N4CCOCC4)cc3)CC2=O)cc1 (stereo unspecified) 6.69%
CCOc1cc(C(c2c(C)[nH][nH]c2=O)c2c(C)[nH][nH]c2=O)ccc1OCc1ccc([N+](=O)[O-])cc1 -0.47%
Cc1ccccc1N(C(=O)c1csnn1)C(C(=O)NC1CCCCC1)c1ccncc1 (stereo unspecified) -1.41%
Cc1nc2nc(-c3ccccc3)cc(=O)n2[nH]1 4.54%
Cc1cc2nc(-c3ccccc3)cc(=O)n2[nH]1 14.4%
CC(C)C(=O)Nc1nnc(NC(=S)Nc2ccccc2)s1 1%
COc1ccccc1Nc1ncnc2nc[nH]c12 6.06%
COc1cccc2[nH]c3c(Cl)ncnc3c12 5.53%
CCOCCn1c(SC(C)C(C)=O)nc2c1c(=O)[nH]c(=O)n2C (stereo unspecified) 5.63%
CCOC(=O)c1c(C)oc2c(CN3CCN(C)CC3)c(Br)c(OC)c(O)c12 14.1%
COc1ccccc1N=Nc1c(C)n[nH]c1C 7.74%
COc1ccccc1N=Nc1c(C)noc1C 2.76%
COCCN(C(=O)CSc1nc2ccc(Cl)cc2[nH]1)c1c(N)n(Cc2ccccc2)c(=O)[nH]c1=O 10.9%
Cn1ncc(Cl)c1C(=O)N1CCN(c2cccc(Cl)c2)CC1 7.96%
CCN(c1ccccc1)S(=O)(=O)c1ccc(Cl)c(NC(=O)CN2CCN(C)CC2)c1 -0.66%
CCN(c1ccccc1)S(=O)(=O)c1ccc(Cl)c(NC(=O)CN2CCCCCC2)c1 29.2%
CCCCSCCCNC(=O)c1ccc(CS(=O)(=O)c2ccccc2OC)o1 5.81%
CC(C)Cn1c(-c2ccc(F)cc2)n[nH]c1=S 14.4%
CC(C)Cn1c(-c2ccco2)n[nH]c1=S 26.8%
CCOC(=O)C1=C(c2ccccc2)Nc2ncnn2C1c1ccc(O)cc1 (stereo unspecified) 5.08%
COc1ccc(N2C(=O)CSC2c2ccncc2)cc1 (stereo unspecified) 8.8%
COc1ccc(C2CC(c3ccncc3)=NN2c2ccc(S(N)(=O)=O)cc2)cc1 (stereo unspecified) 9.08%
Cc1ccnc(NC(=O)c2cccc(NC(=O)c3ccccc3C)c2)c1 11.1%
O=C(CN1CCOCC1)N/N=C/c1ccc(-c2cccc(Cl)c2Cl)o1 7.09%
Clc1ccc(-c2ccc(C=Nc3ccc(N4CCOCC4)cc3)o2)c(Cl)c1 9.07%
Clc1cccc(-c2ccc(C=Nc3ccc(N4CCOCC4)cc3)o2)c1 23.7%
Clc1ccc(-c2ccc(C=Nc3ccc(N4CCOCC4)cc3)o2)cc1 25.6%
Cc1c(C)c2cccnc2c2ncccc12 8.09%
O=C1CCCc2oc3ccc(NS(=O)(=O)c4cccc5cccnc45)cc3c21 -1.33%
COc1ccc(Br)cc1S(=O)(=O)n1nc(C)cc1C -4.17%
CCN(CC(=O)NCCCn1ccnc1)S(=O)(=O)c1ccc(C)cc1 -8.53%
O=C(c1cccn2c(=O)c3cc(Cl)ccc3nc12)N1CCN(Cc2ccc3c(c2)OCO3)CC1 9.42%
Cc1cc(C)c(C#N)c(Sc2ccc(N)cc2)n1 8.38%
COc1ccccc1CN1CC(C(=O)NCc2cnn(C)c2)CCC1=O (stereo unspecified) 5.74%
COc1cc(CNCc2ccco2)cc(OC)c1O 6.83%
COc1cccc(CNCc2cccc(OC)c2O)c1O -13.3%
CCOC(=O)c1ccccc1NC(=O)COC(=O)c1ccc(OCC(=O)N2CCOCC2)c(OCC)c1 4.78%
Cc1ccc(N(CC(=O)N2CCc3ccccc32)S(=O)(=O)c2cccs2)cc1 1.58%
COc1ccccc1OCC#CCSc1ncccn1 7.44%
COc1ccccc1OCC#CCNC1CCCCC1C (stereo unspecified) 22.6%
CCN1CCN(CC#CCOc2ccccc2OC)CC1 29.8%
COc1ccc(OCC#CCn2ccnc2)cc1 -14.9%
CC1CC(C)CN(S(=O)(=O)c2ccc(C(=O)Nc3sccc3C(N)=O)cc2)C1 (stereo unspecified) 3.38%

From PubChem BioAssay AID624330 (Southern Research Specialized Biocontainment Screening …, 2012)
